{"source": "PubChem BioAssay AID652234", "about": "(Broad Institute, 2013)", "molecular_target": "Ubiquitin carboxyl-terminal hydrolase 9X (Homo sapiens) (UniProt Q93008)", "sequence (Q93008 whole entry, looked up)": "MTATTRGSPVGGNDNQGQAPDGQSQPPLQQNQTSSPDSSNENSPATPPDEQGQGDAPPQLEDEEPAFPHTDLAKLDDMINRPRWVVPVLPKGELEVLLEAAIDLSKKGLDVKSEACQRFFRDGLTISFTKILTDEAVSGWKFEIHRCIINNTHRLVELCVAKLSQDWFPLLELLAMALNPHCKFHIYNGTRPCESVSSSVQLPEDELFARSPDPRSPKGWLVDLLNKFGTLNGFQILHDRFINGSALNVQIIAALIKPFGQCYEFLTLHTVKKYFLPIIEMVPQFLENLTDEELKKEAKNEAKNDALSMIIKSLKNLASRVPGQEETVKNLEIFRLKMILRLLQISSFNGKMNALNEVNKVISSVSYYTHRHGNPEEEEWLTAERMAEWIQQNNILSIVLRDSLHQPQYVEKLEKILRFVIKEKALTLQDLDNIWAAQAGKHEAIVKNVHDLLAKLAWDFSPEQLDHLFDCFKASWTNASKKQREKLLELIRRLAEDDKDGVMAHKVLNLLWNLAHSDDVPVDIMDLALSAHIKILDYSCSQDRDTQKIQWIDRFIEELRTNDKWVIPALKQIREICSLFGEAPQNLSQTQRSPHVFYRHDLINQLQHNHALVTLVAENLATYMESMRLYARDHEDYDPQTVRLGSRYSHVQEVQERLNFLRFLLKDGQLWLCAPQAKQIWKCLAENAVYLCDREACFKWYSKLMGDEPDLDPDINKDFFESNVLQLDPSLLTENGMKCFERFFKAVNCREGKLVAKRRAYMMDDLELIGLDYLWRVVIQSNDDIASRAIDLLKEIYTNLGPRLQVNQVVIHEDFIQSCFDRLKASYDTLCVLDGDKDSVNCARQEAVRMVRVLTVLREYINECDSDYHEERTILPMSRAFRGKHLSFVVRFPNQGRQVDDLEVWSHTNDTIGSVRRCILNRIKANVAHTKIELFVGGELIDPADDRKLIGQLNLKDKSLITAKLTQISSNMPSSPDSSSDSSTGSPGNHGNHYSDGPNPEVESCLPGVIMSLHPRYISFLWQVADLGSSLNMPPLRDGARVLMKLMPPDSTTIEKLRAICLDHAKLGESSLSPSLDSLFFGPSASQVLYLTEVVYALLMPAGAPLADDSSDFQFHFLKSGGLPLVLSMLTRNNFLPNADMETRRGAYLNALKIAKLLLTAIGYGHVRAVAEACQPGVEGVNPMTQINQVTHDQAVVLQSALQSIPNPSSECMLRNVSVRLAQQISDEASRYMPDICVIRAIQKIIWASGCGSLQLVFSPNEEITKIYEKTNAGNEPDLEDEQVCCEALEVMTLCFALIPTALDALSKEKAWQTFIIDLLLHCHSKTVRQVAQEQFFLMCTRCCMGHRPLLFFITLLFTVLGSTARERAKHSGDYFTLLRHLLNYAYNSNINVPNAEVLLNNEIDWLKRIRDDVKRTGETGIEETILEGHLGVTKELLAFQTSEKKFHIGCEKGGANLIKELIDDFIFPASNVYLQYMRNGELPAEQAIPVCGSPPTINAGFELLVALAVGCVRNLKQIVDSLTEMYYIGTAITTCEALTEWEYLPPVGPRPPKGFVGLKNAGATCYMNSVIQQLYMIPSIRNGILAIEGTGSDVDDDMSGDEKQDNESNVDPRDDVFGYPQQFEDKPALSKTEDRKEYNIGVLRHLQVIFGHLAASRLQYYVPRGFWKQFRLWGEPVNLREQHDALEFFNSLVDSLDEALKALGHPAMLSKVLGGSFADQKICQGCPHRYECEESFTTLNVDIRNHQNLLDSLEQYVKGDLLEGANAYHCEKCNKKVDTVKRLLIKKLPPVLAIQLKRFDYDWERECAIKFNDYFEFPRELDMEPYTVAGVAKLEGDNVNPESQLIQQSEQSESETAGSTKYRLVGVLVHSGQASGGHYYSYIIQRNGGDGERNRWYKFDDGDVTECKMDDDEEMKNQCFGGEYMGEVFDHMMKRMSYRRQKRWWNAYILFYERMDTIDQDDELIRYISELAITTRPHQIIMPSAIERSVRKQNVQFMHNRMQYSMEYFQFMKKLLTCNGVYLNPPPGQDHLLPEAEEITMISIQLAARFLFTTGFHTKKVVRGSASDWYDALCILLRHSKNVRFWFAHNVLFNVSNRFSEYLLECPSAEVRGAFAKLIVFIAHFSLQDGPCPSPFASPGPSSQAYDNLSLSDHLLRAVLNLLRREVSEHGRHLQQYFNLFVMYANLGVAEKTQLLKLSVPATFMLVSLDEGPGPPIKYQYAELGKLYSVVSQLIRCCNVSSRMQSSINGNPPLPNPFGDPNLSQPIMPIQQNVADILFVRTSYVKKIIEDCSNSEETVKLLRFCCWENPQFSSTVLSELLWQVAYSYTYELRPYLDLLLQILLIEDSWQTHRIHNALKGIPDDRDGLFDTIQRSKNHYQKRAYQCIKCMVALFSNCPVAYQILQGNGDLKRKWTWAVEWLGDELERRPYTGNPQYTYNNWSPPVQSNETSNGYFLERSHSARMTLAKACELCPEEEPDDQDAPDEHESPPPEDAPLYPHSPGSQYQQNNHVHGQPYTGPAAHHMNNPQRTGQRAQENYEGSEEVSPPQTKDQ", "test": "binders of human deubiquitinase USP9X – biophysical, surface plasmon resonance, orthogonal assay, late-stage follow-up (AID 652234)", "settings": "Recombinant USP9X, SPR Biacore T200, RU; at 100 µM (top of the series)", "note": "Active and inactive are the calls of the source. The rule behind the calls is not given here."}
{"smiles": "C[C@@H]1CN([C@@H](C)CO)C(=O)c2cccc(NC(=O)Nc3cccc4ccccc34)c2O[C@H]1CN(C)S(=O)(=O)c1ccc2c(c1)OCCO2", "values": [{"measurement": "binding signal (RU), higher = more binding", "value": "11.2 (active)"}]}
